The structures appear in SMILES notation. Several values for one entry are separate records, joined by “and”; a condition that tells them apart may be missing. Equal values may be shown once. About 83,000 compounds went through this panel and 20% of them were active in at least one assay; those are over-represented in the sample as a whole.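 Negative percent growth values reflect cell death: -40 means 40% of the cells present at the start died, and -100 means all died.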 Values without a mark were called inactive. Activity calls are given as the source filed them.

In this assay the test system is SK-MEL-28 melanoma. Briefly: NCI-60 one-dose screen, 48 h (100 = growth as untreated, 0 = no growth, -100 = all killed). As to conditions: 10 µM unless noted. The procedure:
Growth inhibition of the SK-MEL-28 human tumor cell line is measured as a screen for anti-cancer activity. Cells are grown in 96 well plates and exposed to the test compound for 48 hours. Compounds are tested at a single concentration, which is 10^-5 M for most compounds. The reported endpoint is percent growth (GI% or GIPRCNT), where numbers from 0 - 100% represent growth inhibition, and numbers from -100% - 0 represent cell death. For example, a value of 40 represents 60% growth inhibition. A value of 0 means no net growth occurred over the course of the experiment. A value of -40 indicates 40% of cells at the beginning of the experiment died by the end of the experiment. A value of -100 means all cells are dead at the end of the experiment.
NCI-60 Human Tumor Cell Lines Screen was performed using the standard one-dose NCI protocol, which is described in more detail at https://dtp.cancer.gov/discovery_development/nci-60/default.htm.
Compounds with GIPRCNT values below 10 were considered active. Activity score was based on GIPRCNT using the following formula: […]
Score is 0 for GIPRCNT values of 100 or above, 50 for GIPRCNT values of 0, and 100 for GIPRCNT values of -100.
As for `O=[N+]([O-])c1ccc(NC(=S)NNC(=S)Nc2ccc(Br)cc2)cc1`, the growth is 102%.
The value for `O=C1[C@@H]2Cc3c([nH]c4ccccc34)[C@H](c3ccc(Cl)cc3)N2C(=O)CN1C1CCN(Cc2ccccc2)CC1` was 77.8%; that for `Cc1cccc(N2CCN(C3=C(Cl)C(=O)c4ncccc4C3=O)CC2)c1` was 92.1%.
The result for `Cn1c(SCC(=O)c2ccc(F)cc2)nc2ccccc2c1=O` reads 105%; that for `CC1=C(C)C(=O)C(Nc2ccc3c(c2)OCO3)=C(Br)C1=O`, 110%.
The value for `CS(=O)(=O)c1nccc(-c2c(-c3cccc(OCc4ccc(Cl)c(C(F)(F)F)c4)c3)nc3sccn23)n1` was 50.5%.
`CCN(CC)c1ccc(/C=N/NC(=O)c2ccc(S(N)(=O)=O)cc2)c(O)c1`: the growth is 20.6%.
The value for `CN(C)CCCOc1ccc(C(=C(c2ccccc2)C2CCCC2)c2ccc(OCCCN(C)C)cc2)cc1` was -96.4% (active); that for `COc1ccc2c(c1)c(-c1nc(N)nnc1-c1c[nH]c3ccccc13)cn2C` was 54.5%.
The result for `COc1ccc(-c2cc(-c3ccc(N4CCOCC4)cc3)n3c(n2)nc2ccccc23)cc1OC` reads 94.4%; that for `CCCCc1nc2c(N)nc3ccccc3c2n1Cc1cccc(CN)c1`, 59.4%; that for `CC(=O)OC[C@@]12Oc3c(cccc3-c3ccc(O)c4c3O[C@]3(COC(C)=O)C(=C4O)C(=O)C[C@H](C)[C@@H]3OC(C)=O)C(O)=C1C(=O)C[C@H](C)[C@@H]2OC(C)=O`, 9.46% (active).
Take `CC1(C)CC[C@]23CC[C@]4(C)[C@H](CC[C@@H]5[C@@]6(C)CC[C@H](NCO)C(C)(C)[C@@H]6CC[C@]54C)[C@H]2[C@H]1OC3`: the growth is 89.5%.
The value for `Cc1ccc(/C(N)=N/C(N)=N/c2nc3ccccc3s2)cc1` was 116%.
As for `O=C(Nc1ccc(Cl)c(C(F)(F)F)c1)Nc1ccc2oc(=O)ccc2c1`, the growth was 66.7%.
The value for `O=C1/C(=C/C=C/c2ccco2)SC(=S)N1Cc1ccccc1` was 101%; that for `C/C=C/CC(C)C(O)[C@H](NC(=O)[C@@H]1CCCN1C(=O)[C@](C)(CC)NC(=O)CCCCCCCCC)C(=O)N[C@@](C)(CC)C(=O)N[C@@H](CCC(N)=O)C(=O)N[C@H](CCC(N)=O)C(=O)NC(C)(C)C(=O)NC(C)(C)C(=O)N[C@@H](CCC(N)=O)C(=O)N[C@H](CC(C)C)C(=O)N[C@H](CO)CC(C)C` (stereo not given in full) was -42.7% (active) and -100% (active); that for `O=C(CCCCCCNC(=O)C(O)(O)C(F)(F)F)Nc1ccc(Br)cc1` was 9.41% (active).
The value for `O=C(NCCNc1cc(-c2cn(-c3ccccc3)nc2-c2cccc(O)c2)ccn1)Nc1cc(C(F)(F)F)cc(C(F)(F)F)c1` was 96.9%; that for `CN1c2ccccc2Sc2cc(/C=N/Nc3ccnc4cc(Cl)ccc34)ccc21` was 103%; that for `Cn1cc(-c2nc(N)nnc2-c2c[nH]c3ccc(Br)cc23)c2cc(F)ccc21` was 101%.
The result for `O=C(CCCCCCN1CC(=O)N2[C@@H](c3ccc(Cl)s3)c3[nH]c4ccccc4c3C[C@H]2C1=O)NO` reads 37.2%.
On to `C#CCOc1cccc(/C(N)=N/C(N)=N/c2nc3ccccc3s2)c1`, for which the growth was 115%.
Turning to `COc1ccc(CC(C)=C(c2ccc(OCCN3CCCC3)cc2)c2ccc(OCCN3CCCC3)cc2)cc1`, the growth is -92.2% (active).
The result for `O=S1SC(c2ccccc2)=NN1c1cc(F)cc(F)c1` (stereo not given) reads 46.4%; that for `Cc1csc(/N=C(N)/N=C(\N)c2cccc(Br)c2)n1`, 92.1%.
As to `NS(=O)(=O)c1ccc(Nc2nc(N/N=C/C=C/c3ccccc3)nc(Nc3ccccc3)n2)cc1`, the growth is 60.3%.
The result for `O=C(CSc1nnc(-c2cccs2)n1-c1ccccc1)Nc1ccccc1F` reads 81.1%; that for `CCOC(=O)c1c(NC(=O)c2ccc(C(F)(F)F)cc2)sc2c(CN3CCN(C)CC3)c(O)ccc12`, -82.3% (active); that for `COc1ccc2c(c1)C=CC1(O2)Oc2ccc(OC)cc2C=C1C` (stereo not given), 54.2%.
The value for `COc1ccccc1N1CCN(C2=C(Cl)C(=O)c3ncccc3C2=O)CC1` was 98.4%; that for `O=S(=O)(Oc1ccc(-c2cn3ccsc3n2)cc1)c1cccc(C(F)(F)F)c1` was 99.6%.
Regarding `O=c1[nH][nH]c(-c2ccc(F)cc2)c1-c1nc2ccccc2s1`, the growth was 97.7%.
The value for `O=C(CSc1nnc(-c2ccc(Cl)cc2)n1-c1ccccc1)Nc1ccccc1Cl` was 99.2%; that for `O=C1Nc2cc(Cl)ccc2/C1=C\c1ccc(OCc2ccccc2)cc1` was 103%.
The result for `Cc1ccc(-c2csc(N/N=C/c3cccs3)n2)cc1` reads 102%; that for `CCc1cc2c(cc1Cl)nc1c(=O)[nH]c(=O)nc-1n2CCOCC(C)C`, 87%.
The result for `Cn1cc(-c2nnc(N)nc2-c2c[nH]c3ccc(F)cc23)c2cc(Br)ccc21` reads 60.4%.
For `CN1CCN(c2ccc(Nc3nc(NCCNS(=O)(=O)c4ccc(Cl)cc4)c4sccc4n3)cc2)CC1`, the growth is 94.5%.
The value for `CC(C)(C)Nc1nc2c(OCCc3ccccc3)cccn2c1-c1ccc([N+](=O)[O-])cc1` was 76.2%.

The values are drawn from PubChem BioAssay (NCI).
